Inconclusive results are not listed. The source made the active and inactive calls. Unless noted, calls come from the whole dose curve; as a rule, active = well fitted curve in the direction sought with a large enough effect in the repeat runs; inconclusive = weak or mixed curves; inactive = no such curve, though single readings can be large; an effect the other way counts as inactive or inconclusive.
Experiments:
[1] = qHTS assay to identify small molecule antagonists of the estrogen related receptor (ERR) signaling pathway - cell viability counter screen (AID 1224818);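 note: series mostly up to about 46 µM; viability measured after 17.5 h of compound exposure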
Method in brief: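 In the same ERR cell assay, compound-treated wells (17.5 h, 37 C) were multiplexed with a fluorogenic viability reagent, CellTiter-Fluor, read after 30 min to flag cytotoxic substances.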

[2] = qHTS assay to identify small molecule antagonists of the estrogen related receptor (ERR) signaling pathway (AID 1224819;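 note: luminescence from an ERR-driven luciferase reporter measured with One-Glo reagent; series mostly up to about 46 µM; nearly all actives have a fitted effect of over 50% in size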)
Method in brief: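 qHTS in ERR cells, 2,000/well, 1536 format. Cpd (DMSO) added after 6 h settle, 18 h 37 C. One-Glo luminescence, 30 min RT.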

[3] = qHTS assay to identify small molecule agonists of the estrogen related receptor (ERR) signaling pathway (AID 1224820)
Method in brief: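 Cells: ERR line from NTP, 2,000/well. Pre-incubation 6 h, 37 C/5% CO2. Compound (DMSO) pin transfer, 18 h 37 C. One-Glo, 30 min RT, luminescence.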

[4] = test system: estrogen-related receptor alpha (ERRalpha) with PGC-1alpha coactivator, human; test: qHTS assay to identify small molecule antagonists of the estrogen related receptor signaling pathway with the pleiotropic PPARgamma coactivator (PGC) (AID 1224821; calls by dose curve;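 note: series mostly up to about 46 µM; lower luminescence signal means antagonism of PGC/ERR signalling; nearly all actives have a fitted effect of over 50% in size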)
Method in brief: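 Luminescent read-out (One-Glo, 30 min at room temperature) following 18 h treatment of PGC/ERR cells at 37 C with compounds delivered in DMSO. Cells had settled 6 h at 37 C/5% CO2 before dosing.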

[5] = qHTS assay to identify small molecule antagonists of the estrogen related receptor signaling pathway with the pleiotropic PPARgamma coactivator (PGC) cell viability counter screen (AID 1224822; note: series mostly up to about 46 µM)
Method in brief: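 Compounds in DMSO, with positive and negative controls, were applied to PGC/ERR cells (2,000/well) and left 17.5 h at 37 C before CellTiter-Fluor detection.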

[6] = qHTS assay to identify small molecule agonists of the estrogen related receptor signaling pathway with the pleiotropic PPARgamma coactivator (PGC) (AID 1224823)
Method in brief: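 Steps: plate PGC/ERR cells at 2,000 cells/well; incubate 6 h, 37 C/5% CO2; pin-transfer compounds (DMSO); incubate 18 h, 37 C; add One-Glo; 30 min RT; read luminescence.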

Measured: Potency

O=C(Cc1ccc(Cl)c(Cl)c1)N1CCCCC1CN1CCCC1 (stereo not given)
inactive: [1] | [2] | [3] | [4] | [5] | [6]

CN(C(=O)Cc1ccc(Cl)c(Cl)c1)C(CN1CCCC1)c1cccc(OCC(=O)O)c1 (stereo not given)
inactive: [1] | [2] | [3] | [4] | [5] | [6]

C[C@@H]1O[C@H](C[N+](C)(C)C)C[C@H]1O
inactive: [1] | [2] | [3] | [4] | [5] | [6]

C[N+]1(C)CCc2cc3c(cc2[C@H]1[C@@H]1OC(=O)c2c1ccc1c2OCO1)OCO3
inactive: [1] | [2] | [3] | [4] | [5] | [6]

NC(=NCCC[C@H](N)C(=O)O)N[N+](=O)[O-]
inactive: [1] | [2] | [3] | [4] | [5] | [6]

NC(N)=NOCC[C@H](N)C(=O)O
inactive: [1] | [2] | [3] | [4] | [5] | [6]

O=C(O)Cc1cnc[nH]1
inactive: [1] | [2] | [3] | [4] | [5] | [6]

CCCN1CC[C@@H]2c3cc(O)ccc3CC[C@@H]21
inactive: [1] | [2] | [3] | [4] | [5] | [6]

C[C@H](N)Cc1cccc(C(F)(F)F)c1
inactive: [1] | [2] | [3] | [4] | [5] | [6]

Nc1ncnc2c1ncn2[C@@H]1O[C@H](COP(=O)(O)CP(=O)(O)OP(=O)(O)O)C(O)[C@H]1O (stereo not given in full)
inactive: [1] | [2] | [3] | [4] | [5] | [6]

COc1ccc2c(c1O)-c1cccc3c1[C@@H](C2)N(C)CC3
inactive: [1] | [2] | [3] | [4] | [5] | [6]

CCCn1c(=O)c2[nH]c(C3CCCC3)nc2n(CCCOC(=O)c2ccc(S(=O)(=O)F)cc2)c1=O
inactive: [1] | [2] | [3] | [4] | [5] | [6]

CCOC(=O)c1ncn2c1[C@@H]1CCCN1C(=O)c1cc(OC)ccc1-2
inactive: [1] | [2] | [3] | [4] | [5] | [6]

NCCc1c[nH]c2ccc(O)cc12
inactive: [1] | [2] | [3] | [4] | [5] | [6]

CC1OC1P(=O)(O)O (stereo not given)
inactive: [1] | [2] | [3] | [4] | [5] | [6]

CN1C2CCC1CC(OC(c1ccccc1)c1ccccc1N)C2 (stereo not given)
inactive: [1] | [2] | [3] | [4] | [5] | [6]

CNCCc1c[nH]c2ccc(O)cc12
inactive: [1] | [2] | [3] | [4] | [5] | [6]

c1ccc2c(N3CCNCC3)cccc2c1
inactive: [1] | [2] | [3] | [4] | [5] | [6]

COc1ccc2[nH]cc(CCN)c2c1
inactive: [1] | [2] | [3] | [4] | [5] | [6]

C=CCN1CCC23c4c5ccc(O)c4O[C@H]2C(=O)CC[C@@]3(O)C1C5 (stereo not given in full)
inactive: [1] | [2] | [3] | [4] | [5] | [6]

C[N+]1(C)CCN(c2ccccc2)CC1
inactive: [1] | [2] | [3] | [4] | [5] | [6]

NCCc1ccc(S(=O)(=O)F)cc1
inactive: [1] | [2] | [3] | [4] | [5] | [6]

Oc1ccc2c3c1O[C@H]1c4[nH]c5c(c4C[C@@]4(O)[C@@H](C2)N(CC2CC2)CC[C@]314)C[C@@]1(O)[C@H]2Cc3ccc(O)c4c3[C@@]1(CCN2CC1CC1)[C@H]5O4
inactive: [1] | [2] | [3] | [4] | [5] | [6]

NC(CP(=O)(O)O)C(=O)O (stereo not given)
inactive: [1] | [2] | [3] | [4] | [5] | [6]

O=C(O)[C@@H]1CCN1
inactive: [1] | [2] | [3] | [4] | [5] | [6]

COc1cc(C(O)CN)ccc1O (stereo not given)
inactive: [1] | [2] | [3] | [4] | [5] | [6]

CC(C)[C@H]1CN[C@H](C(=O)O)[C@H]1CC(=O)O
inactive: [1] | [2] | [3] | [4] | [5] | [6]

CN1CCc2cccc(Cl)c2CC1
inactive: [1] | [2] | [3] | [4] | [5] | [6]

O=C1CCCN1CC#CCN1CCCC1
inactive: [1] | [2] | [3] | [4] | [5] | [6]

COc1ccc(OC)c(C(O)C(C)N)c1 (stereo not given)
inactive: [1] | [2] | [3] | [4] | [5] | [6]

CC(C)(C)c1o[nH]c(=O)c1CC(N)C(=O)O (stereo not given)
inactive: [1] | [2] | [3] | [4] | [5] | [6]

Cn1cnc(CCN)c1
inactive: [1] | [2] | [3] | [4] | [5] | [6]

NC(C(=O)O)c1cc(=O)[nH]o1 (stereo not given)
inactive: [1] | [2] | [3] | [4] | [5] | [6]

CN(N=O)c1ccc(O)c(O)c1
inactive: [1] | [2] | [3] | [4] | [5] | [6]

NCC(O)c1cc(O)c(O)cc1F (stereo not given)
inactive: [1] | [2] | [3] | [4] | [5] | [6]

Reference: PubChem BioAssay (Tox21)
